Common to all, as to test: DAPPL (digital affinity profiling via proximity ligation, sequencing); 10 mM Tris-HCl pH 7.5, 50 mM NaCl, 1 mM DTT, 4% glycerol, room temperature, 30 min; GST-TFs on glutathione beads, 16-mer random dsDNA library, 0.1% formaldehyde crosslink after washing; high values mean tight binding
For experiment [1], the target named is T1, FLI1 (Homo sapiens, UniProt Q01543 1-452).
T1 sequence: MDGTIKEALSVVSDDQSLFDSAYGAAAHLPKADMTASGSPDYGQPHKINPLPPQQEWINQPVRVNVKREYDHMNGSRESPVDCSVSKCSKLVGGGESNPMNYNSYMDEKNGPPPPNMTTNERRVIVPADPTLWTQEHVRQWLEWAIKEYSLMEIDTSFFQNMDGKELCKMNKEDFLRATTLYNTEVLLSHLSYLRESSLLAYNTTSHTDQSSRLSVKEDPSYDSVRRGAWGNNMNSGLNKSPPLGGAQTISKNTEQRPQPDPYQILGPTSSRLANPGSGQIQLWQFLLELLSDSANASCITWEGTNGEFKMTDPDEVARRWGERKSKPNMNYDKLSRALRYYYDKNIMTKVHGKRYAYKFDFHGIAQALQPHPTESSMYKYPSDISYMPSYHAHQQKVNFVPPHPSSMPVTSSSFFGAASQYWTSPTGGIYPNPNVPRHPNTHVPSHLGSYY
The following applies: protein: recombinant; tags: N-terminal GST; dsDNA, one strand shown. Summed up: (§1)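 Pools of DNA-barcoded human transcription factors, expressed in yeast as GST fusions on glutathione beads and combined with a tag-only sample, were incubated with 200 nmole of a 16-mer random double-stranded DNA library. Incubation took 30 min at room temperature in Tris/NaCl/DTT/glycerol buffer and was followed by washing, 0.1% formaldehyde crosslinking, proximity ligation (BsaI/T4 ligase, 1 h, 37 °C), PCR amplification and sequencing on an Illumina NextSeq500. Binding signal is the ratio of a hexamer's read frequency for a factor to its frequency for the tag-only sample.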

Experiment [2] has as its target T2, ELK1 (Homo sapiens, UniProt P19419 1-428).
T2 sequence: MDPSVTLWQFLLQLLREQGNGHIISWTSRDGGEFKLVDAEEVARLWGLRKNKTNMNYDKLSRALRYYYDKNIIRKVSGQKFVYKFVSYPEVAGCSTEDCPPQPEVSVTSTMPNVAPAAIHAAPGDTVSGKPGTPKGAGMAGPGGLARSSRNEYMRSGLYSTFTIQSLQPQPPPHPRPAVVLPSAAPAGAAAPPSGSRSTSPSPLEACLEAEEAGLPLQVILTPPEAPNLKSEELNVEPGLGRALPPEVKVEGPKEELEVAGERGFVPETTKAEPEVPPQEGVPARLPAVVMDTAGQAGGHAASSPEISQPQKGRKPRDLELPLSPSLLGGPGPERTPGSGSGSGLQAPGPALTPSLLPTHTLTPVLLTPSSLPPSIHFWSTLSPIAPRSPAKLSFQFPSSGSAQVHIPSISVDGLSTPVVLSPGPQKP
The following applies: protein: recombinant; tags: N-terminal GST; dsDNA, one strand shown. In a few lines:
as §1

Experiment [3] addresses T3, GABPA (Homo sapiens, UniProt Q06546 1-454).
T3 sequence: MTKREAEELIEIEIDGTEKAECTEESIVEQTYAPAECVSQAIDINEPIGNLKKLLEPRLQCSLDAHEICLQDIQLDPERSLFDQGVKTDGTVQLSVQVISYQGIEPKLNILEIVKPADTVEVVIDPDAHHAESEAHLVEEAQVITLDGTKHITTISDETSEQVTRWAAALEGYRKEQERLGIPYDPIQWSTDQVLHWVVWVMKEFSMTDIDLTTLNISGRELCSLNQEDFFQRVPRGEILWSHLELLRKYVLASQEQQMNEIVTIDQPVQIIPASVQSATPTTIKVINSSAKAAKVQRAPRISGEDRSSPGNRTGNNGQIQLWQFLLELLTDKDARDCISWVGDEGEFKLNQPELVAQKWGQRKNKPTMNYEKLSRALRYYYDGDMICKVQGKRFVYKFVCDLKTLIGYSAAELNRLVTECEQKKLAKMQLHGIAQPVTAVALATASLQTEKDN
The following applies: protein: recombinant; tags: N-terminal GST; dsDNA, one strand shown. In a few lines: as §1

The target in experiment [4] is T4, ERG (Homo sapiens, UniProt P11308 1-479).
T4 sequence: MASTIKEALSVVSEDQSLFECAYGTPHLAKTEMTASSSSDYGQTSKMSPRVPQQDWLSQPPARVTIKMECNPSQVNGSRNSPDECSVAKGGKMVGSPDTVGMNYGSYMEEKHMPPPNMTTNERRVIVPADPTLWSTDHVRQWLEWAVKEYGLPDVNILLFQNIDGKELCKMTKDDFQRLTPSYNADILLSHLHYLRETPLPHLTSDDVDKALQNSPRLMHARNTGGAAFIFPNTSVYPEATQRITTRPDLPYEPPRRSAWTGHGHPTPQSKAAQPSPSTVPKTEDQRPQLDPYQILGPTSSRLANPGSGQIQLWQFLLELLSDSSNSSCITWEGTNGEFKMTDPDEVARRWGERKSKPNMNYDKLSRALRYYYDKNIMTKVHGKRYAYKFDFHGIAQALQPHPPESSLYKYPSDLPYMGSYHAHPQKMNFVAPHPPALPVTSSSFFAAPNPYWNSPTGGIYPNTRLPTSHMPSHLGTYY
To be noted: protein: recombinant; tags: N-terminal GST; dsDNA, one strand shown. Summed up: as §1

Experiment [5] concerns the target ELF1 (Homo sapiens, UniProt P32519 1-619). The following applies: protein: recombinant; tags: N-terminal GST; dsDNA, one strand shown. In a few lines:
as §1

Experiment [6] addresses T5, EHF (Homo sapiens, UniProt Q9NZC4 1-300).
T5 sequence: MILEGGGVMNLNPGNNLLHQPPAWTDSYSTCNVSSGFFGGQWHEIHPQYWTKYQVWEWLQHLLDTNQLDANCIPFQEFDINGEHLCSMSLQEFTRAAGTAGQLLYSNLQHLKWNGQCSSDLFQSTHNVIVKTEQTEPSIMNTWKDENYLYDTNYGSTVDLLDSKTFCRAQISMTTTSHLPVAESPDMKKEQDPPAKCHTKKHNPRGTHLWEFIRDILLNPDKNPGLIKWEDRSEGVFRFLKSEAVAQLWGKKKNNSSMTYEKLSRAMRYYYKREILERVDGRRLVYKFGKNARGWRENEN
The following applies: protein: recombinant; tags: N-terminal GST; dsDNA, one strand shown. In a few lines:
as §1

For experiment [7], the target named is SPI1 (Homo sapiens, UniProt P17947 1-270). To be noted: protein: recombinant; tags: N-terminal GST; dsDNA, one strand shown. In a few lines: as §1
In experiment [8] the target is SPIB (Homo sapiens, UniProt Q01892 1-262). The following applies: protein: recombinant; tags: N-terminal GST; dsDNA, one strand shown. Summed up: as §1
SPIB, sequence (Q01892 whole entry): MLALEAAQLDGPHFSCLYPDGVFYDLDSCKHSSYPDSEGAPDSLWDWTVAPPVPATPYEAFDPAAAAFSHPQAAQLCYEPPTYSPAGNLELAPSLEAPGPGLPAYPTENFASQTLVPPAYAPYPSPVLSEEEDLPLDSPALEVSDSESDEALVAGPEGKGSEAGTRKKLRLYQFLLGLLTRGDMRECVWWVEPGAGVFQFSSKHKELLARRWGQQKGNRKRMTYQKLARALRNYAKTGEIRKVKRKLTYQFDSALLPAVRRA
Experiment [9] deals with T6, ELK3 (Homo sapiens, UniProt P41970 1-407).
T6 sequence: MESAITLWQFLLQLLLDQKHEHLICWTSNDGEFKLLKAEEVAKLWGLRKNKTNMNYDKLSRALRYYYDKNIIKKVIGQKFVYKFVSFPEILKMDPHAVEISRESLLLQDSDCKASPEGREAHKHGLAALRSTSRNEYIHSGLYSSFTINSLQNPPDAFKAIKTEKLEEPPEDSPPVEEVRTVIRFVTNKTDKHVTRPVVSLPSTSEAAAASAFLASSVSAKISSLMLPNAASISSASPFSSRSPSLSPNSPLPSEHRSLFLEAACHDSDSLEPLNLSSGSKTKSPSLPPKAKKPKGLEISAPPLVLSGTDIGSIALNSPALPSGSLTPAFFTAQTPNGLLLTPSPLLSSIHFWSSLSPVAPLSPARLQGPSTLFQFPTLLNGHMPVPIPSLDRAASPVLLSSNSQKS
The following applies: protein: recombinant; tags: N-terminal GST; dsDNA, one strand shown. In a few lines:
as §1

Experiment [10] deals with T7, FEV (Homo sapiens, UniProt Q99581 1-238).
T7 sequence: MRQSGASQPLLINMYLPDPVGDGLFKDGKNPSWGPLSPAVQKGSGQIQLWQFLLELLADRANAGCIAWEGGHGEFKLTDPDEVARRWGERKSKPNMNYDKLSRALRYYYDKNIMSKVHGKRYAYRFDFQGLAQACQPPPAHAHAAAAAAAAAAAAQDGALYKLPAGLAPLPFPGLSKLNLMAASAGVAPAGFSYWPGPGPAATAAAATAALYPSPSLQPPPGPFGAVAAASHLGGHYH
The following applies: protein: recombinant; tags: N-terminal GST; dsDNA, one strand shown. Summed up:
as §1

In experiment [11] the target is ETV5 (Homo sapiens, UniProt P41161 1-510). To be noted: protein: recombinant; tags: N-terminal GST; dsDNA, one strand shown. Summed up:
as §1

Experiment [12] concerns the target HSF1 (Homo sapiens, UniProt Q00613 1-529). To be noted: protein: recombinant; tags: N-terminal GST; chain copies: 3; dsDNA, one strand shown. In a few lines: as §1
In experiment [13] the target is T8, SPIC (Homo sapiens, UniProt Q8N5J4 1-248).
T8 sequence: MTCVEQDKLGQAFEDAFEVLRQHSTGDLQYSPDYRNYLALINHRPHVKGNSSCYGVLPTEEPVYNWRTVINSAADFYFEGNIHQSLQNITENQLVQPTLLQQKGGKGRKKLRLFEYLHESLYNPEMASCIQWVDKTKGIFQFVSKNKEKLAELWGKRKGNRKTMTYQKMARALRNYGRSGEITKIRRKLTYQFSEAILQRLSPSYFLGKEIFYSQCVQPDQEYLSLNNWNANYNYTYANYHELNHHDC
The following applies: protein: recombinant; tags: N-terminal GST; dsDNA, one strand shown. Summed up: as §1

Experiment [14] has as its target ELF4 (Homo sapiens, UniProt Q99607 1-663). The following applies: protein: recombinant; tags: N-terminal GST; dsDNA, one strand shown. In a few lines: as §1
Experiment [15] concerns the target T9, ELK4 (Homo sapiens, UniProt P28324-2 1-405).
T9 sequence: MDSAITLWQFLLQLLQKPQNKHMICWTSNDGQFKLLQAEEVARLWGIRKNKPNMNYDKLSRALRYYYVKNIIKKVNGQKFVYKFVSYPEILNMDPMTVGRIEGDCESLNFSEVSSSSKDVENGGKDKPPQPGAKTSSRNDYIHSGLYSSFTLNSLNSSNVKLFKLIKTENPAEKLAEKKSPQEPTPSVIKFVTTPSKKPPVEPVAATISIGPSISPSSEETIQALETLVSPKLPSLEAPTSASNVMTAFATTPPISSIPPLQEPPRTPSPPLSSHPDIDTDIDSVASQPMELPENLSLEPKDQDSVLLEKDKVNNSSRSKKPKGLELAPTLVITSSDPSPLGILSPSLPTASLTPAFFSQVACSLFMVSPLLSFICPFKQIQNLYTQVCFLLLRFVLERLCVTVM
The following applies: protein: recombinant; tags: N-terminal GST; dsDNA, one strand shown. Summed up:
as §1

The target of experiment [16] is T10, ETV2 (Homo sapiens, UniProt O00321 1-342).
T10 sequence: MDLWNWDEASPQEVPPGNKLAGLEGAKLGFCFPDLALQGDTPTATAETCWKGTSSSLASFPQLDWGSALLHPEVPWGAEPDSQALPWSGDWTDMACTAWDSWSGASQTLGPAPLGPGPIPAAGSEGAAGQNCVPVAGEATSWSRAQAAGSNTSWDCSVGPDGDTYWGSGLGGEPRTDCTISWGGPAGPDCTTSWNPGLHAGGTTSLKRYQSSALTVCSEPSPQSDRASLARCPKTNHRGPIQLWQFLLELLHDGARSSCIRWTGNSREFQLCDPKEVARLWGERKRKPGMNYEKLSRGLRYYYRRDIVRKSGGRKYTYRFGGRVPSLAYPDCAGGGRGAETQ
To be noted: protein: recombinant; tags: N-terminal GST; dsDNA, one strand shown. Summed up: as §1

Experiment [17] addresses T11, ELF3 (Homo sapiens, UniProt P78545 1-371).
T11 sequence: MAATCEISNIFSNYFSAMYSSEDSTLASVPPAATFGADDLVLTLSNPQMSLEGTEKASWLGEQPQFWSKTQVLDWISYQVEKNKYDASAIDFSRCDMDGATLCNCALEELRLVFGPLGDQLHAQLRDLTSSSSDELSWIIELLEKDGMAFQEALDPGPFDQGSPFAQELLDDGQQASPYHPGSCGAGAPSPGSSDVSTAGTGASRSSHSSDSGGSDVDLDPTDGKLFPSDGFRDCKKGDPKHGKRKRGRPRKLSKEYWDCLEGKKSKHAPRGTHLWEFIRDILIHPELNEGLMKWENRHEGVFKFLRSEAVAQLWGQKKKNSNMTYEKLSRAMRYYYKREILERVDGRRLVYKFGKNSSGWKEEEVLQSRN
The following applies: protein: recombinant; tags: N-terminal GST; dsDNA, one strand shown. In a few lines: as §1

The target in experiment [18] is CRX (Homo sapiens, UniProt O43186 1-299). The following applies: protein: recombinant; tags: N-terminal GST; dsDNA, one strand shown. Summed up: as §1
CRX, sequence (O43186 whole entry): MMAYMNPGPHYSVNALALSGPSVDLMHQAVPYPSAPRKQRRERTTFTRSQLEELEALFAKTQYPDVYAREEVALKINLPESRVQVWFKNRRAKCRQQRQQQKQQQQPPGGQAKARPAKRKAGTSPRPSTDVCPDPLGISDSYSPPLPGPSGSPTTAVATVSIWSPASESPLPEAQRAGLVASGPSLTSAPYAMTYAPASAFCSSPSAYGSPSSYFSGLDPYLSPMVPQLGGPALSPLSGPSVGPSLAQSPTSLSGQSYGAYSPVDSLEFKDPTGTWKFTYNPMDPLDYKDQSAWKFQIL
The target in experiment [19] is ETV1 (Homo sapiens, UniProt P50549 1-477). To be noted: protein: recombinant; tags: N-terminal GST; dsDNA, one strand shown. In a few lines:
as §1

HSF1, sequence (Q00613 whole entry): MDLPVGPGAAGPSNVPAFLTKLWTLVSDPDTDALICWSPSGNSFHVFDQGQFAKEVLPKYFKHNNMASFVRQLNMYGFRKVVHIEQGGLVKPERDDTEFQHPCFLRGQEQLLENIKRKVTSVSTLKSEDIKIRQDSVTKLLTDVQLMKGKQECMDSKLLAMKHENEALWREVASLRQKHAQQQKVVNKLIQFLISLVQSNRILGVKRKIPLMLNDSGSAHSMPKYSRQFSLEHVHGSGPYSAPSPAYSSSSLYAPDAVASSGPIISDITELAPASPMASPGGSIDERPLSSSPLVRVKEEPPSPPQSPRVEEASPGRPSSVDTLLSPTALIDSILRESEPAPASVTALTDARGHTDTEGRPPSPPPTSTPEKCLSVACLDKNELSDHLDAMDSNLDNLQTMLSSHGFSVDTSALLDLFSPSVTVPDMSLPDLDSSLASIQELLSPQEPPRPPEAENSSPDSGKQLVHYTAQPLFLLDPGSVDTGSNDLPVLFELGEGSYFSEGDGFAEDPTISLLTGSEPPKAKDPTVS
ETV5, sequence (P41161 whole entry): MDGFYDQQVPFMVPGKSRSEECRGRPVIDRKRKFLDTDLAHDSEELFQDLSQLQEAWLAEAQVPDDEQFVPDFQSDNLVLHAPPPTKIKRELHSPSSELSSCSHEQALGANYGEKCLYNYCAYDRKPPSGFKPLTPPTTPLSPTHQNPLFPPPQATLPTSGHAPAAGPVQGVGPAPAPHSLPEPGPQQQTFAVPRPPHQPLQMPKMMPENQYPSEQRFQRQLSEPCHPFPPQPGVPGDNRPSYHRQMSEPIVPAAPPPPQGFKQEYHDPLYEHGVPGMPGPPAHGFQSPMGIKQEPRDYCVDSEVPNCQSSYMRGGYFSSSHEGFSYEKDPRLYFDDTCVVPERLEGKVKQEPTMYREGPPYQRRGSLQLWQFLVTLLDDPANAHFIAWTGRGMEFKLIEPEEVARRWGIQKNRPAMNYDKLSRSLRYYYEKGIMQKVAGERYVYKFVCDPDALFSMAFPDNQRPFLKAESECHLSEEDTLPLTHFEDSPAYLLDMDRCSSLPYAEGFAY
ETV1, sequence (P50549 whole entry): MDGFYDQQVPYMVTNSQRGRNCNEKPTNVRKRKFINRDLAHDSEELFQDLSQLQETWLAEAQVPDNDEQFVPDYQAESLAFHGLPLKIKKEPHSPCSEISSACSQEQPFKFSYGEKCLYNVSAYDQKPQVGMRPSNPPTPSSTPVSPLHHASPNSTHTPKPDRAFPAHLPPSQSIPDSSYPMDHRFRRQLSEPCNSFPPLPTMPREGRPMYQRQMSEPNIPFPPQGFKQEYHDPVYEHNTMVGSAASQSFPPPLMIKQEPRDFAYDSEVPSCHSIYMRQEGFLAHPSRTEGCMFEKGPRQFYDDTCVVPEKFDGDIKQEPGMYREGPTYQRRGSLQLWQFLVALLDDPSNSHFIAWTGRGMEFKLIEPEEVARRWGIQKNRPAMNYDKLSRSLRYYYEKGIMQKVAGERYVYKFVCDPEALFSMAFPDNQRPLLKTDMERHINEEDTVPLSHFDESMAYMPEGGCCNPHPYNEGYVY
ELF4, sequence (Q99607 whole entry): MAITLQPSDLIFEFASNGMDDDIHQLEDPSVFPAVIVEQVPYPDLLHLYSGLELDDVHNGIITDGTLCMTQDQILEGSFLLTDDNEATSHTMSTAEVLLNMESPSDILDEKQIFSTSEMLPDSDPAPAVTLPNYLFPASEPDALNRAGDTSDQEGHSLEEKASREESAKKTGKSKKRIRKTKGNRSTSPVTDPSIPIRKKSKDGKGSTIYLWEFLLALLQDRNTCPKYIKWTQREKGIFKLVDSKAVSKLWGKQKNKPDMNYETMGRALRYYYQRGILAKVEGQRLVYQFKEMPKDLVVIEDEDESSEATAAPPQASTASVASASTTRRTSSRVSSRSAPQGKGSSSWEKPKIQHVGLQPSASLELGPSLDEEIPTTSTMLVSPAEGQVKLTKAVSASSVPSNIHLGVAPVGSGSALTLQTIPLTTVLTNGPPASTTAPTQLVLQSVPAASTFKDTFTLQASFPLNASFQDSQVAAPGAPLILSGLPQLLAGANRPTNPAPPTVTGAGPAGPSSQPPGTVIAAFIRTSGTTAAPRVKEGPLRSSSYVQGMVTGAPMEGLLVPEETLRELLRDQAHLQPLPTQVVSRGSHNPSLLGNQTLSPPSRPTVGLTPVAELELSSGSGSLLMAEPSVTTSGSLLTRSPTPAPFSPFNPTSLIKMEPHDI
ELF1, sequence (P32519 whole entry): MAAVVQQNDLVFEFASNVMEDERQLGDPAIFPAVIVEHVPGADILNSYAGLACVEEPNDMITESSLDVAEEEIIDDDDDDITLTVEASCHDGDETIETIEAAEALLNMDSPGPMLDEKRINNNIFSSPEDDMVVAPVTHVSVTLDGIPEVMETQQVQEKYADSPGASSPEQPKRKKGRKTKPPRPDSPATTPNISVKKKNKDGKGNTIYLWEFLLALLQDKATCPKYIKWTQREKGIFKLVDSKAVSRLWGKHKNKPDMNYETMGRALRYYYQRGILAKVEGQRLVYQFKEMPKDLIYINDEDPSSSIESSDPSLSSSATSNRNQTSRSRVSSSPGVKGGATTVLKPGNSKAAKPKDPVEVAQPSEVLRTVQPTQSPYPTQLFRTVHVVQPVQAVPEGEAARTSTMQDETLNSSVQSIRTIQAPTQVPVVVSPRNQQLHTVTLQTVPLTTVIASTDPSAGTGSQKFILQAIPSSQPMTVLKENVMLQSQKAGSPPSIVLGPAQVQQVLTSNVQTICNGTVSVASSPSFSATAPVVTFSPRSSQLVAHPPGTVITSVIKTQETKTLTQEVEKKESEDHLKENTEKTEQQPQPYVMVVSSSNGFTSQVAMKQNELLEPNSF

On to CCTTAT, for which the binding signal in experiment [1] was 1.53 fold enrichment (6-mer frequency, TF over GST control); in experiment [2], 1.34 fold enrichment (6-mer frequency, TF over GST control); in experiment [3] it was 1.48 fold enrichment (6-mer frequency, TF over GST control); in [4], 1.45 fold enrichment (6-mer frequency, TF over GST control); in experiment [5], 1.39 fold enrichment (6-mer frequency, TF over GST control); in experiment [6], 1.57 fold enrichment (6-mer frequency, TF over GST control). Further, the binding signal in experiment [7] is 1.6 fold enrichment (6-mer frequency, TF over GST control); in [8], 1.49 fold enrichment (6-mer frequency, TF over GST control); in experiment [9], 1.28 fold enrichment (6-mer frequency, TF over GST control); in [10], 1.4 fold enrichment (6-mer frequency, TF over GST control); in experiment [11] it was 1.41 fold enrichment (6-mer frequency, TF over GST control); in [12], 1.35 fold enrichment (6-mer frequency, TF over GST control). Further, the binding signal was 1.33 fold enrichment (6-mer frequency, TF over GST control) in experiment [13]; 1.47 fold enrichment (6-mer frequency, TF over GST control) in [14]; 1.45 fold enrichment (6-mer frequency, TF over GST control) in experiment [15]; 1.39 fold enrichment (6-mer frequency, TF over GST control) in [16]; 1.37 fold enrichment (6-mer frequency, TF over GST control) in [17]; 1.77 fold enrichment (6-mer frequency, TF over GST control) in experiment [18]. Also, in [19], the binding signal was 1.62 fold enrichment (6-mer frequency, TF over GST control).

(Values after publication PMC7862700, “An all-to-all approach to the identification of sequence-specific readers for epigenetic DNA modifications on cytosine”.)
